The list is not random: actives were taken first. Their share in the collection is about 2.2%.
BaF3 parental = parental Ba/F3 cell viability inhibition, counter-screen for JAK2V617F inhibitor project, murine pro-B, CellTiter-Glo luminescence | 220,000 compounds, 1.1% hits | inhibition, % at 5.6 µM | AID 1486, 2009 | CellTiter-Glo ATP luminescence;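 active = inhibition above a per-campaign cutoff, the mean inhibition of all tested compounds plus 3 SD, cut at about 27% in these data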
aSyn 5UTR inh = MLPCN primary screen, SNCA 5' untranslated region; 300,000 compounds, 0.82% hits; inhibition, % (tested at 7.5 µM); alpha-synuclein 5'UTR reporter, inhibitor activity; in the data active = inhibition above about 60%;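 note: H4 neuroglioblastoma cells stably carrying SNCA 5'UTR luciferase fusion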
APP transl inh = inhibitors of APP translation via 5'UTR reporter, primary screen, APP 5'UTR luciferase, SH-SY5Y cells; inhibition, % at 2 µM; 190,000 compounds, 0.82% hits; SH-SY5Y APP 5'UTR-luciferase reporter, luminescence;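 active = inhibition above a set limit, derived from the sample mean plus 3 SD, cut at about 45% in these data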
Ba/F3 V617F tox = reduced viability of JAK2V617F-dependent Ba/F3 cells, primary screen, JAK2V617F inhibitor project, cell-based, Ba/F3 EpoR-JAK2V617F, luminescence; ATP luminescence; inhibition, % at 5.6 µM; 220,000 compounds, 1.1% hits;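 active = inhibition above the campaign mean plus 3 SD over all tested compounds, cut at about 24% in these data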;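 note: cytokine-independent growth of Ba/F3 cells driven by EpoR plus mutant JAK2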
KLF5 inhibitor = KLF5 expression inhibitors, primary screen, DLD-1 cells, luminescence; DLD-1 KLF5 promoter-luciferase reporter; inhibition, % at 5 µM; 290,000 compounds, 0.23% hits; AID 1700, 2009;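 active = inhibition above a per-plate limit of that plate's mean compound inhibition plus 3 SD, cut at about 60% in these data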;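 note: higher means less KLF5 promoter-driven luciferase light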
IEC-6 tox-1 = cytotoxicity in IEC-6 intestinal epithelial cells, primary screen, cytotoxicity control for KLF5 inhibitor project, cell-based, luminescence. 290,000 compounds, 0.78% hits. inhibition, % at 5 µM. IEC-6 cytotoxicity, luminescence viability. AID 1825, 2009
KLF5 confirm = KLF5 expression inhibitors, confirmation, DLD-1 cells, luminescence. shares compounds with KLF5 inhibitor. DLD-1 KLF5 promoter firefly luciferase reporter. 610 compounds, 79% hits. inhibition, % at 4 µM;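 active = inhibition above a set limit taken from the earlier primary screen, cut at about 63% in these data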
IEC-6 tox-2 = cytotoxicity in rat IEC-6 cells, cytotoxicity control for KLF5 inhibitor project, cell-based, luminescence, triplicate; 610 compounds, 56% hits; inhibition, % at 4 µM; IEC-6 rat intestinal cells, viability luminescence; shares compounds with KLF5 inhibitor; in the data active = inhibition above about 23%;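 note: cells exposed to compounds for 48 hours before viability read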
IEC-6 tox confirm = cytotoxic compounds in IEC-6 epithelial cells, confirmation, cytotoxicity control, cell-based, luminescence | shares compounds with IEC-6 tox-1 | IEC-6 rat intestinal epithelial viability | 1,900 compounds, 63% hits | AID 1907, 2009 | inhibition, % at 5 µM
Of the large screens only hits and unclear results are named; the others gave an inactive call (follow-up assays come after a bar, where shown). Cut-off read from the data, not from the text of the source, unless noted: active = inhibition above about 22%; inactive = the rest.

O=C(Nc1cccs1)Nc1ccccc1Cl	none
O=c1[nH]c(-c2ccccc2)nc(-c2ccccc2)c1Cl	none (no result: BaF3 parental, APP transl inh, Ba/F3 V617F tox, KLF5 inhibitor, IEC-6 tox-1)
Cc1cc(OCCSc2nnc(-c3cccs3)n2C)ccc1Cl	none
O=C(N/N=C/c1cc(O)ccc1Br)c1cccnc1	KLF5 inhibitor 80, IEC-6 tox-1 66 (no result: BaF3 parental, APP transl inh, Ba/F3 V617F tox) | KLF5 confirm 90 | IEC-6 tox-2 inactive | IEC-6 tox confirm inactive
CCCCCC(=O)Nc1ccc(C(=O)COC(=O)c2ccccn2)cc1	none (no result: BaF3 parental, APP transl inh, Ba/F3 V617F tox, KLF5 inhibitor, IEC-6 tox-1)
COc1cc(C2=NOC(C(=O)NCc3ccc(F)cc3)C2)cc(OC)c1OC (stereo not given)	BaF3 parental 78, aSyn 5UTR inh 77, APP transl inh 95, Ba/F3 V617F tox 79, KLF5 inhibitor 73, IEC-6 tox-1 86 | KLF5 confirm 85 | IEC-6 tox-2 65 | IEC-6 tox confirm 55
O=C(Cn1ncc2c(=O)oc3ccccc3c21)NCc1cccnc1	none
O=C(N/N=C/c1c(O)ccc2ccccc12)c1cccnc1	aSyn 5UTR inh 93, KLF5 inhibitor 82, IEC-6 tox-1 75 (no result: BaF3 parental, APP transl inh, Ba/F3 V617F tox) | KLF5 confirm 81 | IEC-6 tox-2 inactive | IEC-6 tox confirm inactive
Cc1cccc(/C=N/NC(=O)c2ccc3c(c2)OCCO3)c1O	KLF5 inhibitor 70, IEC-6 tox-1 99 (no result: BaF3 parental, APP transl inh, Ba/F3 V617F tox) | KLF5 confirm inactive | IEC-6 tox-2 inactive | IEC-6 tox confirm inactive
Cc1ccc(S(=O)(=O)Oc2ccccc2/C=N/NC(N)=S)cc1	BaF3 parental 71, APP transl inh 91, Ba/F3 V617F tox 82, KLF5 inhibitor 65, IEC-6 tox-1 58 | KLF5 confirm 73 | IEC-6 tox-2 57 | IEC-6 tox confirm inactive
NS(=O)(=O)c1ccc(NC(=O)COC(=O)C2CC(=O)N(Cc3ccccc3)C2)cc1 (stereo not given)	none
Clc1ccc(CSc2nnc(-c3ccc4c(c3)OCO4)o2)cc1	none
Cc1ccc(C(=O)N/N=C/c2c(O)ccc3ccccc23)cn1	aSyn 5UTR inh 62, KLF5 inhibitor 94, IEC-6 tox-1 39 (no result: BaF3 parental, APP transl inh, Ba/F3 V617F tox) | KLF5 confirm 85 | IEC-6 tox-2 inactive | IEC-6 tox confirm 33
CC(C)CC1Nc2ccc(C(=O)NCCCN3CCOCC3)cc2NC1=O (stereo not given)	none (no result: BaF3 parental, APP transl inh, Ba/F3 V617F tox)
COc1ccc(C2=NOC(C(=O)NCc3ccc(F)cc3)C2)cc1OC (stereo not given)	BaF3 parental 82, aSyn 5UTR inh 82, APP transl inh 96, Ba/F3 V617F tox 79, KLF5 inhibitor 85, IEC-6 tox-1 88 | KLF5 confirm 79 | IEC-6 tox-2 63 | IEC-6 tox confirm 58
COc1cc(SC)ccc1C(=O)Nc1nc2ccccc2[nH]1	aSyn 5UTR inh 131, KLF5 inhibitor 100, IEC-6 tox-1 77 (no result: BaF3 parental, APP transl inh, Ba/F3 V617F tox) | KLF5 confirm 98 | IEC-6 tox-2 44 | IEC-6 tox confirm 59
Cc1cc(C)n(-c2cc(Cl)cc(Cl)c2)c(=O)c1C#N	none
O=C(/C=C\c1cccs1)c1c(O)ccc2ccc(=O)oc12	none
COc1ccccc1C(=O)Nc1nc2ccccc2[nH]1	aSyn 5UTR inh 100, KLF5 inhibitor 101, IEC-6 tox-1 80 (no result: BaF3 parental, APP transl inh, Ba/F3 V617F tox) | KLF5 confirm 105 | IEC-6 tox-2 58 | IEC-6 tox confirm 69
O=C(N/N=C\c1c(O)ccc2ccccc12)c1cncc(Br)c1	aSyn 5UTR inh 62, KLF5 inhibitor 70, IEC-6 tox-1 95 (no result: BaF3 parental, APP transl inh, Ba/F3 V617F tox) | KLF5 confirm 86 | IEC-6 tox-2 56 | IEC-6 tox confirm 65
